Test results taken from PubChem BioAssay (NCATS).
Records with an inconclusive call do not appear. Activity calls are given as the source filed them. Calls come from the whole dose curve; as a rule, active = well fitted inhibition curve with a large enough effect; inconclusive = small, poorly fitted or top-dose-only effect; inactive = flat fitted curve, though single readings scatter.

These compounds were tested on Zika virus NS2B-NS3 protease (assay: Primary screen GU AMC qHTS for Zika virus inhibitors (AID 1347154;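 note: 0% = no-inhibitor control and -100% = no-enzyme control; nearly all actives have a fitted effect of over 70% in size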)). Conditions: Zika NS2B-NS3 unlinked protease, AMC fluorogenic substrate; series mostly up to 54.1 µM; activity change, negative = inhibition: at the top concentration.
In short: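 Unlinked Zika NS2B hydrophilic domain/NS3 protease domain noncovalent complex (25 nM final) in 10 mM Tris-HCl pH 8.0, 0.01% Tween 20, with AMC peptide substrate. Fluorescence (ex 340, em 450 nm) change over 15 min, room temperature; percent inhibition fitted to 4-parameter Hill equation.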

SMILES	activity change, negative = inhibition
CN(C)c1ccc(C(=O)NCCCCCCC(=O)NO)cc1	1.91% (inactive)
COc1ccc2c(c1OC)C(=O)OC2[C@H]1c2c(cc3c(c2OC)OCO3)CCN1C (some centres undefined)	8.27% (inactive)
O=C(O)C[C@H](O)C[C@H](O)C=Cc1c(C2CC2)nc2ccccc2c1-c1ccc(F)cc1	21.5% (inactive)
CC(C)OC(=O)[C@H](C)N[P@](=O)(OC[C@H]1O[C@@H](n2ccc(=O)[nH]c2=O)[C@](C)(F)[C@H]1O)Oc1ccccc1	10.5% (inactive)
CON=C(C(=O)N[C@@H]1C(=O)N2C(C(=O)O)=C(Cn3ccc(=N)n3CCO)CS[C@H]12)c1csc(N)n1	-1.01% (inactive)
Cn1c(Nc2ccc(C(F)(F)F)cc2)nc2cc(Oc3ccnc(-c4ncc(C(F)(F)F)[nH]4)c3)ccc21	-6.03% (inactive)
CC(=O)OCC(=O)[C@@]1(O)CC[C@H]2[C@@H]3CCC4=CC(=O)CC[C@]4(C)[C@@H]3C(=O)C[C@@]21C	5.47% (inactive)
CCNC(=O)Nc1ccc(-c2nc3c(c(N4CCOC[C@H]4C)n2)CCN(C2COC2)C3)cc1	-1.21% (inactive)
C#Cc1cccc(Nc2ncnc3cc(OCCOC)c(OCCO)cc23)c1	1.33% (inactive)
OC[C@H]1OC(O)C[C@@H](O)[C@H]1O (some centres undefined)	15.3% (inactive)
CC1(C)O[C@@H]2C[C@H]3[C@@H]4CCC5=CC(=O)C=C[C@]5(C)[C@@H]4[C@@H](O)C[C@]3(C)[C@]2(C(=O)CO)O1	-2.14% (inactive)
C[C@@]12C[C@@]3(O)O[C@@H](O1)[C@]1(COC(=O)c4ccccc4)[C@@H]3C[C@@]12O[C@@H]1O[C@H](CO)[C@@H](O)[C@H](O)[C@@H]1O	6.27% (inactive)
COc1cc(OC)c(C=CS(=O)(=O)Cc2ccc(OC)c(NCC(=O)O)c2)c(OC)c1	-5.74% (inactive)
NC(=O)c1ncn([C@@H]2O[C@H](CO)[C@@H](O)[C@@H]2O)c1O	4.22% (inactive)
